# “And” between values parts separate entries of the source, which are not always exact repeats. Equal entries are not always repeated. Records with an inconclusive call do not appear. Entries that show only a call come without a potency. Some structures have more than one record in an assay (separate samples or runs), and their calls can disagree. The source made the active and inactive calls. Unless noted, calls come from the whole dose curve.
# Experiments:
# [1] = Nuclear factor erythroid 2-related factor 2/antioxidant responsive element (Nrf2/ARE) small molecule agonists: qHTS cell viability counter screen in human keratinocytes (AID 1919968; active = well fitted curve in the direction sought with a large enough effect in the repeat runs; an effect the other way counts as inactive or inconclusive; note: nearly all actives have a fitted effect of over 55% in size; note: potency is the fitted concentration of half-maximal effect)
# Method in brief: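 In human HaCaT keratinocytes stably expressing an ARE-driven luciferase, compound exposure lasted 23 h at 37 C under 5% CO2. Viable cells are quantified with a protease-based fluorogenic reagent (CellTiter-Fluor) read 1 h after addition.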
# [2] = Nuclear factor erythroid 2-related factor 2/antioxidant responsive element (Nrf2/ARE) small molecule agonists: luciferase reporter gene qHTS assay in human keratinocytes (AID 1919969); note: nearly all actives have a fitted effect of over 35% in size; note: potency is the fitted concentration of half-maximal effect
# [3] = target: Gonadotropin-releasing hormone receptor (Homo sapiens) (UniProt P30968); test: Human gonadotropin-releasing hormone receptor (GnRHR) small molecule agonists, calcium flux assay in GnRHR-HEK293 cells (AID 1920063); note: nearly all actives have a fitted effect of over 35% in size
# Sequence of Gonadotropin-releasing hormone receptor (Homo sapiens) (P30968 whole entry, looked up): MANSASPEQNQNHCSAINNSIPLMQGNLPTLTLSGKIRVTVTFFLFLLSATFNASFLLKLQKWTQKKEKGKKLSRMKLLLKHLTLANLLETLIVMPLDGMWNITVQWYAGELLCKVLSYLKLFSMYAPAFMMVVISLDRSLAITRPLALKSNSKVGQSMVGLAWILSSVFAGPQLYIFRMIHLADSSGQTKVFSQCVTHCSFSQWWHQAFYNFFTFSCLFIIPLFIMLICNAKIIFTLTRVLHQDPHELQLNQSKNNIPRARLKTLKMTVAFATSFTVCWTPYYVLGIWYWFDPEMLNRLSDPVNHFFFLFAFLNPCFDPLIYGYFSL
# Method in brief: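 Intracellular calcium rise is the read-out: engineered human GnRHR HEK293 cells, dye-loaded, are exposed to DMSO-dissolved compounds and fluorescence at Ex/Em 480/540 is tracked for 3 min.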
# [4] = target: KiSS-1 receptor (Homo sapiens) (UniProt Q969F8); test: Human kisspeptin (KISS1R) small molecule agonists, calcium flux assay in KISS1R-HEK293 cells (AID 1920064; active = well fitted curve in the direction sought with a large enough effect in the repeat runs; an effect the other way counts as inactive or inconclusive)
# Sequence of KiSS-1 receptor (Homo sapiens) (Q969F8 whole entry, looked up): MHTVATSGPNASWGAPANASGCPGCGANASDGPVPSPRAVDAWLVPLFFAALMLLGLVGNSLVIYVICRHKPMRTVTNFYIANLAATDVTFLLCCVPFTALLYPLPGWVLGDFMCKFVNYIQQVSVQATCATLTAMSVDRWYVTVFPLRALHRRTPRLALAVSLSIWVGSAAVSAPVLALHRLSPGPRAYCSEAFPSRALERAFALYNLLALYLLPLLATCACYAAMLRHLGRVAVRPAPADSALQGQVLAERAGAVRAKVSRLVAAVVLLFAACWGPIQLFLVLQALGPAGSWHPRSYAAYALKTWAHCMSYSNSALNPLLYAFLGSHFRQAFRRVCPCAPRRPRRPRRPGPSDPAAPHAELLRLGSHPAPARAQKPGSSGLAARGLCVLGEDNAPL
# Method in brief: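 Concentration-response testing used 15 concentrations in triplicate on human KISS1R-expressing HEK293 cells. Calcium-dependent fluorescence (Ex/Em 480/540) was followed kinetically for 3 min after compound transfer.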
# [5] = G protein-coupled receptor (GPCR) small molecule agonists, calcium flux assay: HEK293 wild type cell line counter screen (AID 1920065)
# Method in brief: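 Fluorescence intensity signals activation. After overnight (18 h) culture and a 1 h calcium dye load at 37 C, compounds are added by pin tool and the plate read at 480/540 nm for 3 min in 1 s steps.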
# [6] = p53 small molecule agonists, cell-based qHTS assay with human liver microsomes (AID 1963577); note: potency is the fitted concentration of half-maximal effect;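 for activation: p53 response element beta-lactamase reporter cells with liver microsomes plus NADPH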
# Method in brief: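 Reporter activation was measured by LiveBLAzer fluorescence intensity in p53RE-bla cells, which had been exposed to compounds for 16 h at 37 C alongside 0.5 mg/mL human liver microsomes and 0.5 mg/mL NADPH (final concentrations).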
# [7] = p53 small molecule agonists, cell-based qHTS assay with rat liver microsomes (AID 1963578); note: potency is the fitted concentration of half-maximal effect
# Method in brief: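 Compound in DMSO added to p53RE-bla cells 5 h post-plating; rat microsomes/NADPH 0.5 mg/mL final; 16 h, 37 C; LiveBLAzer 2 h RT.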
# [8] = p53 small molecule agonists, cell-based qHTS assay with human liver microsomes: qHTS cell viability counter screen (AID 1963579); note: nearly all actives have a fitted effect of over 45% in size; note: potency is the fitted concentration of half-maximal effect
# Method in brief: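 HLM-supplemented (0.5 mg/mL final) and NADPH-supplemented (0.5 mg/mL final) p53RE-bla cultures, 4,000 cells per well, were dosed with compounds in DMSO for 16 h at 37 C; luminescent ATP detection (CellTiter-Glo, 30 min, room temperature) quantified surviving cells.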
# [9] = p53 small molecule agonists, cell-based qHTS assay: qHTS cell viability counter screen (AID 1963581); note: nearly all actives have a fitted effect of over 45% in size
# Method in brief: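 Luminescence from CellTiter-Glo, reflecting ATP content, serves as the cytotoxicity measure; it is taken after the 2 h reporter substrate step in HCT-116 p53RE-bla cells dosed for 16 h at 37 C.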
# [10] = p53 small molecule agonists, cell-based qHTS assay (AID 1963582; active = well fitted activation curve with a large enough effect in the signal ratio in the repeat runs, not every such curve was filed as active; the % refers to the signal ratio; note: potency is the fitted concentration of half-maximal effect)
# Method in brief: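 After plating, p53RE-bla cells sat 5 h in the incubator; compounds or DMSO vehicle were pinned in; a 16 h incubation at 37 C followed; FRET substrate was added and, 2 h later at RT, fluorescence was measured.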
# [11] = target: 5-hydroxytryptamine receptor 2A (Homo sapiens) (UniProt P28223); test: 5-hydroxytryptamine receptor 2A (HTR2A) small molecule agonists, cell-based qHTS assay (AID 1963587); note: nearly all actives have a fitted effect of over 30% in size; note: potency is the fitted concentration of half-maximal effect
# Sequence of 5-hydroxytryptamine receptor 2A (Homo sapiens) (P28223 whole entry, looked up): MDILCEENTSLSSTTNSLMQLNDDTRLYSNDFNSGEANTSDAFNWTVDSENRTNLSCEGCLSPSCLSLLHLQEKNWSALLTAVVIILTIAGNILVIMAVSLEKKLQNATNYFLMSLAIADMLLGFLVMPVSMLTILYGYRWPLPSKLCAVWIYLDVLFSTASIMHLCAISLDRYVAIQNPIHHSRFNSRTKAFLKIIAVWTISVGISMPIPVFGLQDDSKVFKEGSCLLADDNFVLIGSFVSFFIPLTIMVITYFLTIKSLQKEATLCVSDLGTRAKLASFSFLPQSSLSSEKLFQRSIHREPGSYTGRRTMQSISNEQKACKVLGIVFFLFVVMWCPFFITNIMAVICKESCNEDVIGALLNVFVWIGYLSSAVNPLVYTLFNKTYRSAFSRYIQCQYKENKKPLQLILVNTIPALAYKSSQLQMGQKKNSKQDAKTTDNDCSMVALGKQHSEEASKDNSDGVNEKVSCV
# Method in brief: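 HTR2A-CHO cells, plated 18 h at 37 C/5% CO2, dye-loaded 1 h at 37 C; compounds in DMSO added by pin tool (agonist mode). Intracellular calcium flux read as kinetic fluorescence on FDSS over 2 min at 1 s intervals.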
# [12] = target: Muscarinic acetylcholine receptor M1 (Homo sapiens) (UniProt P11229); test: Cholinergic receptor muscarinic 1 (CHRM1) small molecule antagonists, cell-based qHTS assay (AID 1963588); note: nearly all actives have a fitted effect of over 40% in size; note: potency is the fitted concentration of half-maximal effect
# Sequence of Muscarinic acetylcholine receptor M1 (Homo sapiens) (P11229 whole entry, looked up): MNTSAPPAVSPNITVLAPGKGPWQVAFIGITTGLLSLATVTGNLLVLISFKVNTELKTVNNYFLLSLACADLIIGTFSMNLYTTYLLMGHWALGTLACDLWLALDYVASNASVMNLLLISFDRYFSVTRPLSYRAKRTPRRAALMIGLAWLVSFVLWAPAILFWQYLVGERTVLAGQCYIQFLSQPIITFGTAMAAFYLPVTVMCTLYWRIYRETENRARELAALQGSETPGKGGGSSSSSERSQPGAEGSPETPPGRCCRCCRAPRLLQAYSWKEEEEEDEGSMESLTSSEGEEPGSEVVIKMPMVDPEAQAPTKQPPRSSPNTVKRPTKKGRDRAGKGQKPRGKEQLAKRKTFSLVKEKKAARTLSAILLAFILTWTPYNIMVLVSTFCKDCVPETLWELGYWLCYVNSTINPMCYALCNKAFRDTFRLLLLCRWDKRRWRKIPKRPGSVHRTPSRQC
# Method in brief: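 Compounds were tested at 15 concentrations in three independent runs. Dye-loaded CHRM1-CHO cells were exposed 5 min at room temperature before stimulation by acetylcholine added at 50nM. Intracellular calcium was read kinetically on FDSS for 3 min.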
# [13] = target: Muscarinic acetylcholine receptor M1 (Homo sapiens) (UniProt P11229); test: Cholinergic receptor muscarinic 1 (CHRM1) small molecule agonists, cell-based qHTS assay (AID 1963589); note: nearly all actives have a fitted effect of over 35% in size
# Method in brief: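 Fluorescent calcium dye reports M1 activation in stably transfected CHO cells. Compounds, 15 concentrations, added after 1 h dye loading at 37 C; kinetic reading at 1 sec intervals.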
# [14] = cAMP Responsive Elements (CRE) small molecule antagonists, cell-based qHTS assay (AID 1963591; active = well fitted inhibition curve with a large enough effect in the signal ratio in the repeat runs, not every such curve was filed as active; the % refers to the signal ratio)
# Method in brief: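 Stimulation used NKH477 at a final 0.25 uM for 3 h in compound-treated CRE-bla HEK293T cells, seeded 18 h beforehand. Reporter activity was measured with LiveBLAzer B/G FRET substrate after 2 h at room temperature.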
# [15] = target: Beta-2 adrenergic receptor (Homo sapiens) (UniProt P07550); test: Adrenergic beta2 receptor (ADRB2) small molecule antagonists, cell-based qHTS assay (AID 1963592); note: series mostly up to about 92 µM; nearly all actives have a fitted effect of over 50% in size
# Sequence of Beta-2 adrenergic receptor (Homo sapiens) (P07550 whole entry, looked up): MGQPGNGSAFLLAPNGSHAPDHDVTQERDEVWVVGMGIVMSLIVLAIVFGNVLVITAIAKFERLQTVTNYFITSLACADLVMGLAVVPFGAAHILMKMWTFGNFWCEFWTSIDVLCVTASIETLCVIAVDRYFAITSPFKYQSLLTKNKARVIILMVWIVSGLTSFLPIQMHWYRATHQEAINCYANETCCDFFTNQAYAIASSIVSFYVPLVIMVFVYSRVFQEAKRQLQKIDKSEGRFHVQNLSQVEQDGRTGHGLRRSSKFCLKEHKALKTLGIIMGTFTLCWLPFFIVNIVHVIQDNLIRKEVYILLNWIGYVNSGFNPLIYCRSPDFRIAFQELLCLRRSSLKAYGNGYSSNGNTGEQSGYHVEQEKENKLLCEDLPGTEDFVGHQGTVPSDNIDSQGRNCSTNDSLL
# Method in brief: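 Assay format: CHO-ADRB2 cells, 18-20hr seeding at 37C/5% CO2, then compound plus 1nM isoproterenol agonist mix for 0.5hr RT. Homogeneous time-resolved fluorescence cAMP detection after 1hr, expressed as 665/615 nm ratio.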
# [16] = target: D(2) dopamine receptor (Homo sapiens) (UniProt P14416); test: Dopamine D2 receptor (DRD2) small molecule agonists, cell-based qHTS assay (AID 1963594); note: nearly all actives have a fitted effect of over 35% in size
# Sequence of D(2) dopamine receptor (Homo sapiens) (P14416 whole entry, looked up): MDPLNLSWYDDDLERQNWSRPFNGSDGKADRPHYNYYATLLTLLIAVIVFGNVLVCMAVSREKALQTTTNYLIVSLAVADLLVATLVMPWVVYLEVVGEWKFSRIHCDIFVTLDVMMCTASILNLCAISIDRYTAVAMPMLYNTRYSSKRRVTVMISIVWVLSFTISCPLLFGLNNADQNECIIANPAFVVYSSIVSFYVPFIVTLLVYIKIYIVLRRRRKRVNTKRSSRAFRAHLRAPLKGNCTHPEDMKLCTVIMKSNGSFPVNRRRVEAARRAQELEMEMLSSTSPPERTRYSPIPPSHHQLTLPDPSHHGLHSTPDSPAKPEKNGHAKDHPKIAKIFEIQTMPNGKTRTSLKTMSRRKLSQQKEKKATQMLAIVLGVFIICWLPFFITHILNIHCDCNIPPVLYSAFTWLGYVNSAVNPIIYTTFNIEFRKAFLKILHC
# Method in brief: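 HEK293 cells stably expressing DRD2 were cultured 24 h at 37 C, then given Ro20-1724 (0.1 mM final) and compounds for 10 min at room temperature. NKH477 (200nM) was then added for 30 min. cAMP was read by HTRF.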
# [17] = target: D(2) dopamine receptor (Homo sapiens) (UniProt P14416); test: Dopamine D2 receptor (DRD2) small molecule antagonists, cell-based qHTS assay (AID 1963595; active = well fitted inhibition curve with a large enough effect in the signal ratio in the repeat runs, with a control signal flat; the % refers to the signal ratio)
# Method in brief: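 Human DRD2 antagonist qHTS measuring cAMP by HTRF. The cells are exposed to compound for 10 min, then to NKH477 (200 nM) and quinpirole (12 nM) for 30 min at RT, with Ro20-1724 (0.1 mM) present throughout.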
# [18] = target: 5-hydroxytryptamine receptor 2A (Homo sapiens) (UniProt P28223); test: 5-hydroxytryptamine receptor 2A (HTR2A) small molecule antagonists, cell-based qHTS assay (AID 1963586); note: nearly all actives have a fitted effect of over 45% in size
# Method in brief: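 CHO cells stably expressing human HTR2A were plated for 18 h at 37 C, then loaded with calcium dye for 1 h. Compounds were preincubated 5 min at room temperature before DOI (4 nM solution) was added. Kinetic fluorescence was read for 3 min.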
# [19] = p53 small molecule agonists, cell-based qHTS assay with rat liver microsomes: qHTS cell viability counter screen (AID 1963580); note: nearly all actives have a fitted effect of over 45% in size
# Method in brief: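 Luminescent ATP readout (CellTiter-Glo, 30 min at room temperature) reports viability of p53RE-bla HCT-116 cells after 16 h at 37 C with test compounds under metabolic activation by rat liver microsomes and NADPH at 0.5 mg/mL final each.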
# [20] = cAMP Responsive Elements (CRE) small molecule agonists, cell-based qHTS assay (AID 1963590)
# Method in brief: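 Compound exposure lasted 3 h at 37 C/5% CO2 in CRE-bla HEK 293T cells grown in assay medium with 10% dialyzed FBS and 25 mM HEPES. Reporter signal came from LiveBLAzer B/G FRET substrate, 2 h, room temperature.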
SMILES,Potency [1],Potency [2],Potency [3],Potency [4],Potency [5],Potency [6],Potency [7],Potency [8],Potency [9],Potency [10],Potency [11],Potency [12],Potency [13],Potency [14],Potency [15],Potency [16],Potency [17],Potency [18],Potency [19],Potency [20]
NS(=O)(=O)c1ccc(N2CCCCS2(=O)=O)cc1,inactive,inactive,inactive,inactive,inactive,inactive,inactive,inactive,inactive,inactive,inactive,inactive,inactive,inactive,inactive,inactive,inactive,–,–,–
Nc1c2ccccc2nc2ccccc12,inactive,6.03 µM (active) and 6.68 µM (active),inactive,inactive,inactive,11.3 µM (active) and 19.9 µM (active),40.3 µM (active),inactive,inactive,–,inactive,14.7 µM (active) and inactive,inactive,–,inactive,inactive,inactive,inactive,–,–
CCOC(=O)c1ccccc1C,inactive,inactive,inactive,inactive,inactive,inactive,inactive,–,inactive,inactive,inactive,inactive,inactive,inactive,inactive,inactive,inactive,inactive,inactive,inactive
CCCc1ccc(N)cc1,inactive,inactive,inactive,inactive,inactive,inactive,inactive,inactive,–,inactive,–,inactive,inactive,inactive,inactive,inactive,inactive,inactive,–,–
COC(=O)Nc1nc2ccc(Sc3ccccc3)cc2[nH]1,inactive,30.6 µM (active) and 3.35 µM (active),inactive,inactive,inactive,inactive,inactive,inactive,–,363 nM (active),–,–,–,–,inactive,inactive,inactive,–,–,–
CN(C)C(=S)SC(=S)N(C)C,1.11 µM (active) and 1.09 µM (active),inactive,inactive,inactive,inactive,inactive,inactive,41.8 µM (active) and inactive,inactive,–,50.2 µM (active) and inactive,inactive,inactive,–,inactive,inactive,inactive,inactive,–,inactive
CC(C)=CCC[C@H](C)CC=O,inactive,inactive,inactive,inactive,inactive,inactive,inactive,inactive,inactive,inactive,–,–,–,inactive,inactive,inactive,inactive,–,–,inactive
CC(=O)OC[C@H]1O[C@@H](OC(C)=O)[C@H](OC(C)=O)[C@@H]1OC(C)=O,inactive,inactive,inactive,inactive,inactive,inactive,inactive,inactive,inactive,inactive,inactive,inactive,inactive,inactive,inactive,inactive,inactive,–,–,inactive

# Reference: PubChem BioAssay (Tox21)
